Test results published in PMC9911399, “Two distinct binding modes provide the RNA-binding protein RbFox with extraordinary sequence specificity”.
Changes are numbered by the printed parent chain; changes in the protein carry UniProt numbers. The full ranking holds about 16,000 sequences; the median of “ka relative to ugcaugu” is about 0.0091, and the highest 2% start at about 0.032. This excerpt belongs to a sample that is enriched for the highest values.

T1: RBFOX1 RRM (Homo sapiens, UniProt Q9NWB1 109-208)
T1 sequence: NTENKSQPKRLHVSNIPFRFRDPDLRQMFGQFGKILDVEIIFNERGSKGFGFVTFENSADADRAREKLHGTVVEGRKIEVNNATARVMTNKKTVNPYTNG

B1: CAGCUCA (DNA:RNA)
RNA: GGGAGACCGGAAUUCAGAUUGUCCCAGCUCAUUAAAUCCCGUCGUAGCCACCA
DNA 1: CAATCTGAATTCCGGTCTCCC
DNA 2: TGGTGGCTACGACGGGATT
B2: GUAUCUG (DNA:RNA)
RNA: GGGAGACCGGAAUUCAGAUUGUCCGUAUCUGUUAAAUCCCGUCGUAGCCACCA
DNA 1: CAATCTGAATTCCGGTCTCCC
DNA 2: TGGTGGCTACGACGGGATT
B3: AAUGCCC (DNA:RNA)
RNA: B1 RNA with C25A, G27U, C28G, U29C, A31C
DNA 1: CAATCTGAATTCCGGTCTCCC
DNA 2: TGGTGGCTACGACGGGATT
B4: UGAACGA (DNA:RNA)
RNA: B2 RNA with G25U, U26G, U28A, U30G, G31A
DNA 1: CAATCTGAATTCCGGTCTCCC
DNA 2: TGGTGGCTACGACGGGATT
B5: CUAGAGG (DNA:RNA)
RNA: B2 RNA with G25C, U28G, C29A, U30G
DNA 1: CAATCTGAATTCCGGTCTCCC
DNA 2: TGGTGGCTACGACGGGATT
B6: UAGCGUU (DNA:RNA)
RNA: B1 RNA with C25U, U29G, C30U, A31U
DNA 1: CAATCTGAATTCCGGTCTCCC
DNA 2: TGGTGGCTACGACGGGATT
B7: UGACAAC (DNA:RNA)
RNA: B1 RNA with C25U, A26G, G27A, U29A, C30A, A31C
DNA 1: CAATCTGAATTCCGGTCTCCC
DNA 2: TGGTGGCTACGACGGGATT
B8: AACUUUA (DNA:RNA)
RNA: B1 RNA with C25A, G27C, C28U, C30U
DNA 1: CAATCTGAATTCCGGTCTCCC
DNA 2: TGGTGGCTACGACGGGATT
B9: UGUUCGU (DNA:RNA)
RNA: B2 RNA with G25U, U26G, A27U, U30G, G31U
DNA 1: CAATCTGAATTCCGGTCTCCC
DNA 2: TGGTGGCTACGACGGGATT
B10: UGCUGAG (DNA:RNA)
RNA: B2 RNA with G25U, U26G, A27C, C29G, U30A
DNA 1: CAATCTGAATTCCGGTCTCCC
DNA 2: TGGTGGCTACGACGGGATT
B11: UGUGUGG (DNA:RNA)
RNA: B1 RNA with C25U, A26G, G27U, C28G, C30G, A31G
DNA 1: CAATCTGAATTCCGGTCTCCC
DNA 2: TGGTGGCTACGACGGGATT
B12: UGUCCGU (DNA:RNA)
RNA: B1 RNA with C25U, A26G, G27U, U29C, C30G, A31U
DNA 1: CAATCTGAATTCCGGTCTCCC
DNA 2: TGGTGGCTACGACGGGATT
B13: GCUGUCG (DNA:RNA)
RNA: B1 RNA with C25G, A26C, G27U, C28G, A31G
DNA 1: CAATCTGAATTCCGGTCTCCC
DNA 2: TGGTGGCTACGACGGGATT
B14: GCUGUUG (DNA:RNA)
RNA: B2 RNA with U26C, A27U, U28G, C29U
DNA 1: CAATCTGAATTCCGGTCTCCC
DNA 2: TGGTGGCTACGACGGGATT
B15: UGGUGUG (DNA:RNA)
RNA: B2 RNA with G25U, U26G, A27G, C29G
DNA 1: CAATCTGAATTCCGGTCTCCC
DNA 2: TGGTGGCTACGACGGGATT
B16: UGUGGUG (DNA:RNA)
RNA: B2 RNA with G25U, U26G, A27U, U28G, C29G
DNA 1: CAATCTGAATTCCGGTCTCCC
DNA 2: TGGTGGCTACGACGGGATT
B17: UGAGUUG (DNA:RNA)
RNA: B2 RNA with G25U, U26G, U28G, C29U
DNA 1: CAATCTGAATTCCGGTCTCCC
DNA 2: TGGTGGCTACGACGGGATT
B18: GUCCUGU (DNA:RNA)
RNA: B1 RNA with C25G, A26U, G27C, C30G, A31U
DNA 1: CAATCTGAATTCCGGTCTCCC
DNA 2: TGGTGGCTACGACGGGATT
B19: UGAGGAG (DNA:RNA)
RNA: B2 RNA with G25U, U26G, U28G, C29G, U30A
DNA 1: CAATCTGAATTCCGGTCTCCC
DNA 2: TGGTGGCTACGACGGGATT
B20: GCUGCUG (DNA:RNA)
RNA: B2 RNA with U26C, A27U, U28G
DNA 1: CAATCTGAATTCCGGTCTCCC
DNA 2: TGGTGGCTACGACGGGATT
B21: AUCUUGC (DNA:RNA)
RNA: B2 RNA with G25A, A27C, C29U, U30G, G31C
DNA 1: CAATCTGAATTCCGGTCTCCC
DNA 2: TGGTGGCTACGACGGGATT
B22: AUGACCA (DNA:RNA)
RNA: B1 RNA with C25A, A26U, C28A, U29C
DNA 1: CAATCTGAATTCCGGTCTCCC
DNA 2: TGGTGGCTACGACGGGATT
B23: CUAAUUG (DNA:RNA)
RNA: B2 RNA with G25C, U28A, C29U
DNA 1: CAATCTGAATTCCGGTCTCCC
DNA 2: TGGTGGCTACGACGGGATT
B24: GGCCUGU (DNA:RNA)
RNA: B1 RNA with C25G, A26G, G27C, C30G, A31U
DNA 1: CAATCTGAATTCCGGTCTCCC
DNA 2: TGGTGGCTACGACGGGATT
B25: GAUUAGC (DNA:RNA)
RNA: B2 RNA with U26A, A27U, C29A, U30G, G31C
DNA 1: CAATCTGAATTCCGGTCTCCC
DNA 2: TGGTGGCTACGACGGGATT
B26: UGCAACU (DNA:RNA)
RNA: B1 RNA with C25U, A26G, G27C, C28A, U29A, A31U
DNA 1: CAATCTGAATTCCGGTCTCCC
DNA 2: TGGTGGCTACGACGGGATT
B27: GGGCCGG (DNA:RNA)
RNA: B2 RNA with U26G, A27G, U28C, U30G
DNA 1: CAATCTGAATTCCGGTCTCCC
DNA 2: TGGTGGCTACGACGGGATT
B28: CGUGUGC (DNA:RNA)
RNA: B1 RNA with A26G, G27U, C28G, C30G, A31C
DNA 1: CAATCTGAATTCCGGTCTCCC
DNA 2: TGGTGGCTACGACGGGATT
B29: CCUGUGC (DNA:RNA)
RNA: B1 RNA with A26C, G27U, C28G, C30G, A31C
DNA 1: CAATCTGAATTCCGGTCTCCC
DNA 2: TGGTGGCTACGACGGGATT
B30: CGUUCUG (DNA:RNA)
RNA: B2 RNA with G25C, U26G, A27U
DNA 1: CAATCTGAATTCCGGTCTCCC
DNA 2: TGGTGGCTACGACGGGATT
B31: CUGUUUG (DNA:RNA)
RNA: B2 RNA with G25C, A27G, C29U
DNA 1: CAATCTGAATTCCGGTCTCCC
DNA 2: TGGTGGCTACGACGGGATT
B32: CGUCCUG (DNA:RNA)
RNA: B2 RNA with G25C, U26G, A27U, U28C
DNA 1: CAATCTGAATTCCGGTCTCCC
DNA 2: TGGTGGCTACGACGGGATT
B33: UGUUUGC (DNA:RNA)
RNA: B1 RNA with C25U, A26G, G27U, C28U, C30G, A31C
DNA 1: CAATCTGAATTCCGGTCTCCC
DNA 2: TGGTGGCTACGACGGGATT
B34: CUGUCGU (DNA:RNA)
RNA: B2 RNA with G25C, A27G, U30G, G31U
DNA 1: CAATCTGAATTCCGGTCTCCC
DNA 2: TGGTGGCTACGACGGGATT
B35: UGUGUGC (DNA:RNA)
RNA: B1 RNA with C25U, A26G, G27U, C28G, C30G, A31C
DNA 1: CAATCTGAATTCCGGTCTCCC
DNA 2: TGGTGGCTACGACGGGATT
B36: UGUUCUG (DNA:RNA)
RNA: B2 RNA with G25U, U26G, A27U
DNA 1: CAATCTGAATTCCGGTCTCCC
DNA 2: TGGTGGCTACGACGGGATT
B37: UGUUUUG (DNA:RNA)
RNA: B2 RNA with G25U, U26G, A27U, C29U
DNA 1: CAATCTGAATTCCGGTCTCCC
DNA 2: TGGTGGCTACGACGGGATT
B38: CUGUUGU (DNA:RNA)
RNA: B1 RNA with A26U, C28U, C30G, A31U
DNA 1: CAATCTGAATTCCGGTCTCCC
DNA 2: TGGTGGCTACGACGGGATT
B39: CGUUUGC (DNA:RNA)
RNA: B1 RNA with A26G, G27U, C28U, C30G, A31C
DNA 1: CAATCTGAATTCCGGTCTCCC
DNA 2: TGGTGGCTACGACGGGATT

target: T1, RBFOX1 RRM; assay: EMSA; HiTS-Eq, 1 nM pool, 10 min; buffer printed only for the single-RNA assays: 10 mM Tris pH 7.5, 150 mM NaCl, 3.4 mM EDTA, 0.001% NP-40, 30 C; conditions: tags: His6 N-terminal (pET28a); label: 5' 32P
How it was run: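 Relative association constants, normalised to the cognate motif, were derived by comparing read counts of each RNA species with those of the control reaction. The RNA sequenced was the free fraction, separated by 8% native PAGE after a 10 min equilibration in 50 µL of 1 nM 5′-radiolabelled RNA (7 randomized nucleotides) with increasing concentrations of purified wild-type or mutant RbFox RRM.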

| Binder | binding signal |
| --- | --- |
| B1 | 0.00282 KA relative to UGCAUGU |
| B2 | 0.015 KA relative to UGCAUGU |
| B3 | 0.00474 KA relative to UGCAUGU |
| B4 | 0.0199 KA relative to UGCAUGU |
| B5 | 0.00494 KA relative to UGCAUGU |
| B6 | 0.0117 KA relative to UGCAUGU |
| B7 | 0.00863 KA relative to UGCAUGU |
| B8 | 0.000524 KA relative to UGCAUGU |
| B9 | 0.0328 KA relative to UGCAUGU |
| B10 | 0.0319 KA relative to UGCAUGU |
| B11 | 0.0178 KA relative to UGCAUGU |
| B12 | 0.0131 KA relative to UGCAUGU |
| B13 | 0.0197 KA relative to UGCAUGU |
| B14 | 0.028 KA relative to UGCAUGU |
| B15 | 0.029 KA relative to UGCAUGU |
| B16 | 0.0376 KA relative to UGCAUGU |
| B17 | 0.0276 KA relative to UGCAUGU |
| B18 | 0.0155 KA relative to UGCAUGU |
| B19 | 0.0109 KA relative to UGCAUGU |
| B20 | 0.0323 KA relative to UGCAUGU |

| Binder | binding signal |
| --- | --- |
| B21 | 0.0138 KA relative to UGCAUGU |
| B22 | 0.00337 KA relative to UGCAUGU |
| B23 | 0.013 KA relative to UGCAUGU |
| B24 | 0.0238 KA relative to UGCAUGU |
| B25 | 0.0124 KA relative to UGCAUGU |
| B26 | 0.0132 KA relative to UGCAUGU |
| B27 | 0.0124 KA relative to UGCAUGU |
| B28 | 0.0146 KA relative to UGCAUGU |
| B29 | 0.0232 KA relative to UGCAUGU |
| B30 | 0.0207 KA relative to UGCAUGU |
| B31 | 0.0332 KA relative to UGCAUGU |
| B32 | 0.0127 KA relative to UGCAUGU |
| B33 | 0.0351 KA relative to UGCAUGU |
| B34 | 0.0193 KA relative to UGCAUGU |
| B35 | 0.0333 KA relative to UGCAUGU |
| B36 | 0.0328 KA relative to UGCAUGU |
| B37 | 0.0286 KA relative to UGCAUGU |
| B38 | 0.0226 KA relative to UGCAUGU |
| B39 | 0.019 KA relative to UGCAUGU |
